Among the data in PubChem BioAssay (NCATS) are Potency values, retold here.

Records with an inconclusive call do not appear. A number with no mark means an inactive call. Calls of active or inactive are those of the source. Unless noted, calls follow the shape of the full dose curve.

The nature of assay [1]: qHTS for Inhibitors of the Functional Ribonucleoprotein Complex (vRNP) of Lassa (LASV) Arenavirus: LASV Primary Screen - GLuc reporter signal (AID 1347082; calls by dose curve; tested in HEK293 reporter line; also: nearly all actives have a fitted effect of over 60% in size). Background: qHTS replaces the single test concentration by a dilution series.
A short description of assay [2]: qHTS for Inhibitors of the Functional Ribonucleoprotein Complex (vRNP) of Lassa (LASV) Arenavirus: Viability assay - alamar blue signal for LASV Primary Screen (AID 1347083; calls by dose curve; tested in HEK293 reporter line; also: nearly all actives have a fitted effect of over 80% in size).
A short description of assay [3]: qHTS for Inhibitors of the Functional Ribonucleoprotein Complex (vRNP) of Lymphocytic Choriomeningitis Arenaviruses (LCMV): Viability assay - alamar blue signal for LCMV Primary Screen (AID 1347085; calls by dose curve; tested in HEK293 reporter line; also: nearly all actives have a fitted effect of over 80% in size).
In assay [4] the target is Nucleoprotein (Lymphocytic choriomeningitis virus (strain Armstrong)) (UniProt P09992). The experiment in a line: qHTS for Inhibitors of the Functional Ribonucleoprotein Complex (vRNP) of Lymphocytic Choriomeningitis Arenaviruses (LCMV): LCMV Primary Screen - GLuc reporter signal (AID 1347086). Also: nearly all actives have a fitted effect of over 70% in size.
Nucleoprotein (Lymphocytic choriomeningitis virus (strain Armstrong)), sequence (P09992 whole entry, looked up): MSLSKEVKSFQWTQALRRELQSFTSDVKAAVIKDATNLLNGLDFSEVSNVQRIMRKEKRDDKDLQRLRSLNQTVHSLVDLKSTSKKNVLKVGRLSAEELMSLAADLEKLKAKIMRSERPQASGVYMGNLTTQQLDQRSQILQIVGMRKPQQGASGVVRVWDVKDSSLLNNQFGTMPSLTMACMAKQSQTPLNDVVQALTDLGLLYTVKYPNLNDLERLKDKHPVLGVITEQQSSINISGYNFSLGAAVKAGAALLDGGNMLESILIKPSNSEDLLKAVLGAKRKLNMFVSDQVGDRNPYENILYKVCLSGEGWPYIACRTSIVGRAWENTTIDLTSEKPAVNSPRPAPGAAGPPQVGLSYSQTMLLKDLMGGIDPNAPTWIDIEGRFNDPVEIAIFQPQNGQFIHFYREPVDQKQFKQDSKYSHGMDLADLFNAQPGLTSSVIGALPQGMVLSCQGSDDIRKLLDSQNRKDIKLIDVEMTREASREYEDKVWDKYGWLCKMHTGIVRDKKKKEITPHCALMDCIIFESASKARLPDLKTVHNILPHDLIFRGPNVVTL
Potency is read from the fitted curve at half-maximal effect.

`CC1CCC(C(C)[C@H]2CCC3C4CC(=O)C5C[C@@H](O)CC[C@]5(C)C4CC[C@@]32C)=NC1` (stereo not given in full): the Potency entry in assay [1], in assay [2], in assay [3] and in assay [4] was “inactive” throughout.
For `COc1cc2oc(=O)ccc2cc1O`, the Potency result in assay [1], in assay [2], in assay [3] and in assay [4] was “inactive” in each case.
`C[C@@H]1CC[C@@]23COC(=O)C2=CCC[C@@H]3[C@@]1(C)CC/C(=C/CO)CO`: the Potency result in assay [1], in assay [2], in assay [3] and in assay [4] was “inactive” each time.
In the case of `CC(C)CNC(=O)/C=C/C=C/CCCC/C=C/c1ccc2c(c1)OCO2`, the Potency entry in assay [1], in assay [2], in assay [3] and in assay [4] was “inactive” each time.
With `C=C[C@@]1(C)CCC(/C(C)=C/C=C/C(C)(C)O)C[C@@H]1C(=C)C` (stereo not given in full), the Potency result in assay [1], in assay [2], in assay [3] and in assay [4] was “inactive” in each case.
With `COc1c(-c2ccc(O)cc2)oc2cc(O)cc(O)c2c1=O`, the Potency entry in assay [1], in assay [2], in assay [3] and in assay [4] was “inactive” throughout.
As to `CCC(C)(O)C(=O)N[C@H]1CCCN1C(=O)/C=C/c1ccccc1` (stereo not given in full), the Potency result in assay [1], in assay [2], in assay [3] and in assay [4] was “inactive” each time.
Turning to `CCCCCCCCCCOS(=O)(=O)O`, the Potency entry in assay [1], in assay [2], in assay [3] and in assay [4] was “inactive” each time.
Regarding `COc1c2c(nc3occc13)C(CC=C(C)C)(OC)C(OC(C)=O)CC2` (stereo not given), the Potency entry in assay [1], in assay [2], in assay [3] and in assay [4] was “inactive” each time.
Consider `Cn1c2ccccc2c(=O)c2c(O)cccc21`, for which the Potency entry in assay [1], in assay [2], in assay [3] and in assay [4] was “inactive” throughout.
Turning to `CCCCC/C=C/CC(=O)OC`, the Potency result in assay [1], in assay [2], in assay [3] and in assay [4] was “inactive” each time.
`COc1cc(C(=O)O[C@@H]2CC3CC[C@]2(C)C3(C)C)ccc1O`: the Potency result in assay [1], in assay [2], in assay [3] and in assay [4] was “inactive” throughout.
For the molecule `Cc1ccc([N+](=O)[O-])cc1S(=O)(=O)N(C)N=Cc1cnc2ccc(Br)cn12`, the Potency in assay [1] is 21.7 nM (active); in assay [2] it was 24.3 nM (active); in assay [3], 61.1 nM (active); in assay [4], 217 nM (active).
For `CNc1ncnc2c1ncn2[C@@H]1O[C@H](CO)C(O)[C@H]1O` (stereo not given in full) the same measures were “inactive”, “inactive”, “inactive” and “inactive”.
For `COc1ccc(C2Sc3ccccc3N(CCN(C)C)C(=O)C2OC(C)=O)cc1` (stereo not given) the same measures were “inactive”, “inactive”, “inactive” and “inactive”.
Turning to `CC[C@@H]([C@H](C)O)n1ncn(-c2ccc(N3CCN(c4ccc(OCC5CO[C@@](Cn6cncn6)(c6ccc(F)cc6F)C5)cc4)CC3)cc2)c1=O` (stereo not given in full), the Potency entry in assay [1], in assay [2], in assay [3] and in assay [4] was “inactive” each time.
For the molecule `CC(C)C(=O)OCCc1ccccc1`, the Potency result in assay [1], in assay [2], in assay [3] and in assay [4] was “inactive” throughout.
Turning to `CC(C)(C)[N+]([O-])=Cc1ccc(S(=O)(=O)O)cc1S(=O)(=O)O`, the Potency result in assay [1], in assay [2], in assay [3] and in assay [4] was “inactive” in each case.
In the case of `O=C(/C=C/c1ccccc1)OC/C=C/c1ccccc1`, the Potency result in assay [1], in assay [2], in assay [3] and in assay [4] was “inactive” in each case.
With `CN(C)c1nc(Cc2ccc(NC(=O)c3ccc4ccccc4c3)cc2)nc(Cl)c1CC(=O)O`, the Potency result in assay [1], in assay [2], in assay [3] and in assay [4] was “inactive” in each case.
With `CC1=C[C@H]2[C@]3(O)C(C=C(CO)C[C@]2(O)C1=O)[C@@H]1C(C)(C)[C@]1(O)[C@H](O)[C@H]3C` (stereo not given in full), the Potency result in assay [1], in assay [2], in assay [3] and in assay [4] was “inactive” each time.
With `C/C=C1/C[C@@H](C)[C@@](C)(O)C(=O)OCC2=CCN3CC[C@@H](OC1=O)[C@@H]23`, the Potency entry in assay [1], in assay [2], in assay [3] and in assay [4] was “inactive” in each case.
For the molecule `C[C@]12CCC(=O)C=C1CC[C@@H]1[C@H]2[C@@H](O)C[C@@]2(C)[C@H]1CC[C@]2(O)C(=O)CO`, the Potency entry in assay [1], in assay [2], in assay [3] and in assay [4] was “inactive” each time.
In the case of `CCC1CCC(=O)O1` (stereo not given), the Potency result in assay [1], in assay [2], in assay [3] and in assay [4] was “inactive” each time.
Regarding `[3H]C([3H])([3H])C(O)(CCC[C@@H](C)C1CC[C@H]2/C(=C/C=C3/C[C@@H](O)CCC3=C)CCC[C@]12C)C([3H])([3H])[3H]` (stereo not given in full), the Potency result in assay [1], in assay [2], in assay [3] and in assay [4] was “inactive” each time.
Regarding `CC1=C2C(=O)OC(c3ccoc3)C2(C)CCC1` (stereo not given), the Potency result in assay [1], in assay [2], in assay [3] and in assay [4] was “inactive” in each case.
For the molecule `C[C@@H](C[C@@H](O)[C@H](O)C(C)(C)O)[C@@H]1CC[C@]2(C)C3=CC[C@H]4C(C)(C)C(=O)CC[C@]4(C)[C@H]3CC[C@@]12C`, the Potency entry in assay [1], in assay [2], in assay [3] and in assay [4] was “inactive” in each case.
As for `O=C(Nc1cccc(C(F)(F)F)c1)Nc1cc(S(=O)(=O)NC2CC2)ccc1-c1ccsc1`, the Potency entry in assay [1], in assay [2], in assay [3] and in assay [4] was “inactive” throughout.
Consider `COc1c(O)c(O)c2oc(-c3ccccc3)cc(=O)c2c1OC`, for which the Potency result in assay [1], in assay [2], in assay [3] and in assay [4] was “inactive” in each case.
With `C[C@@H]1O[C@@H](O[C@H]2[C@H](O)[C@@H](O)[C@H](Oc3c(-c4ccc(O)cc4)oc4cc(O)cc(O)c4c3=O)O[C@@H]2CO)[C@H](O)[C@H](O)[C@H]1O`, the Potency result in assay [1], in assay [2], in assay [3] and in assay [4] was “inactive” in each case.
